Experimental data published in PubChem BioAssay AID1159580 (chemical genetic matrix, 2015).
Screen size: about 5,500 compounds; about 2,000 (36%) were called active. Roughly 18% stayed inconclusive and do not appear here. Rule as the data show it: active = normalized growth mostly below about 0.91 (no sharp cut-off); inconclusive = no clear call, values can overlap the other calls; inactive = mostly above about 0.92. This is one part of the list.

Experiment: chemical genetic growth profiling, strain panel (AID 1159580);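 also: tested at 20 µM; growth read once vehicle control cultures reached saturation at 30 °C; 1 = growth at the plate median or of vehicle wells; lower values mean less growth of the strain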
Conditions: growth OD

Measured: normalized growth

CC(=O)[C@@]1(O)CCC2C3CCC4=CC(=O)CC[C@]4(C)C3CC[C@@]21C (stereo partly drawn)
active: S. cerevisiae deletion strains, locus YLR262C, strain YPT6 (second series), hits give low values 0.823
inactive: S. cerevisiae deletion strains, locus YJR066W, strain TOR1, hits give low values 0.93 | S. cerevisiae deletion strains, locus YKL009W, strain mrt4, hits give low values 0.995 | S. cerevisiae deletion strains, locus YKL068W, hits give low values 1.01 | S. cerevisiae deletion strains, locus YKL085W, strain MDH1 (second series), hits give low values 1.02 | S. cerevisiae deletion strains, locus YKL085W, strain MDH1, hits give low values 1.02 | S. cerevisiae deletion strains, locus YKL160W, strain elf1, hits give low values 0.997 | S. cerevisiae deletion strains, locus YKL190W, strain CNB1, hits give low values 0.998 | S. cerevisiae deletion strains, locus YKR001C, strain vps1, hits give low values 1.06 | S. cerevisiae deletion strains, locus YKR026C, strain gcn3, hits give low values 0.966 | S. cerevisiae deletion strains, locus YKR091W, strain srl3, hits give low values 0.991 | S. cerevisiae deletion strains, locus YLL001W, strain dnm1, hits give low values 0.98 | S. cerevisiae deletion strains, locus YLL026W, hits give low values 0.994 | S. cerevisiae deletion strains, locus YLL041C, strain sdh2, hits give low values 0.99 | S. cerevisiae deletion strains, locus YLR027C, strain aat2, hits give low values 1 | S. cerevisiae deletion strains, locus YLR039C, strain RIC1, hits give low values 0.841 | S. cerevisiae deletion strains, locus YLR058C, strain SHM2, hits give low values 0.987 | S. cerevisiae deletion strains, locus YLR102C, strain apc9, hits give low values 1.01 | S. cerevisiae deletion strains, locus YLR113W, strain HOG1, hits give low values 0.97 | S. cerevisiae deletion strains, locus YLR221C, strain rsa3, hits give low values 1 | S. cerevisiae deletion strains, locus YLR258W, strain gsy2, hits give low values 0.993 | S. cerevisiae deletion strains, locus YLR262C, strain YPT6, hits give low values 0.805 | S. cerevisiae deletion strains, locus YLR268W, strain sec22, hits give low values 1.01 | S. cerevisiae deletion strains, locus YLR320W, strain mms22, hits give low values 0.939 | S. cerevisiae deletion strains, locus YLR330W, strain CHS5, hits give low values 1 | S. cerevisiae deletion strains, locus YLR342W, strain FKS1 (second series), hits give low values 0.987 | S. cerevisiae deletion strains, locus YLR342W, strain FKS1, hits give low values 0.989 | S. cerevisiae deletion strains, locus YLR357W, strain rsc2, hits give low values 1.01 | S. cerevisiae deletion strains, locus YLR370C, strain arc18, hits give low values 0.984 | S. cerevisiae deletion strains, locus YLR371W, strain rom2, hits give low values 1.01 | S. cerevisiae deletion strains, locus YLR384C, strain iki3, hits give low values 1.01 | S. cerevisiae deletion strains, locus YLR418C, strain cdc73, hits give low values 1.01 | S. cerevisiae deletion strains, locus YML016C, strain PPZ1, hits give low values 0.986 | S. cerevisiae deletion strains, locus YML032C, strain rad52, hits give low values 0.981 | S. cerevisiae deletion strains, locus YML120C, strain ndi1, hits give low values 1.01 | S. cerevisiae deletion strains, locus YML124C, strain tub3, hits give low values 1 | S. cerevisiae deletion strains, locus YMR058W, strain fet3, hits give low values 0.996 | S. cerevisiae deletion strains, locus YMR078C, strain ctf18, hits give low values 0.992 | S. cerevisiae deletion strains, locus YMR125W, strain sto1, hits give low values 0.984 | S. cerevisiae deletion strains, locus YMR129W, hits give low values 0.982 | S. cerevisiae deletion strains, locus YMR205C, strain PFK2, hits give low values 0.957 | S. cerevisiae deletion strains, locus YMR223W, strain ubp8, hits give low values 0.995 | S. cerevisiae deletion strains, locus YMR231W, strain pep5, hits give low values 0.996 | S. cerevisiae deletion strains, locus YMR307W, strain GAS1, hits give low values 0.97 | S. cerevisiae deletion strains, locus YNL067W, strain RPL9B, hits give low values 0.999 | S. cerevisiae deletion strains, locus YNL071W, strain lat1, hits give low values 1 | S. cerevisiae deletion strains, locus YNL183C, strain NPR1, hits give low values 0.907 | S. cerevisiae deletion strains, locus YNL209W, strain ssb2, hits give low values 0.995 | S. cerevisiae deletion strains, locus YNL233W, strain BNI4, hits give low values 1 | S. cerevisiae deletion strains, locus YNL248C, strain rpa49, hits give low values 0.999 | S. cerevisiae deletion strains, locus YNL250W, strain rad50, hits give low values 1.01 | S. cerevisiae deletion strains, locus YNL271C, strain bni1, hits give low values 1 | S. cerevisiae deletion strains, locus YNL298W, strain CLA4, hits give low values 1.01 | S. cerevisiae deletion strains, locus YNL307C, strain MCK1, hits give low values 1.01 | S. cerevisiae deletion strains, locus YNL322C, strain KRE1 (second series), hits give low values 0.996 | S. cerevisiae deletion strains, locus YNL322C, strain KRE1, hits give low values 0.994 | S. cerevisiae deletion strains, locus YNR049C, strain mso1, hits give low values 0.988 | S. cerevisiae deletion strains, locus YNR052C, strain pop2, hits give low values 1 | S. cerevisiae deletion strains, locus YOL012C, strain htz1 0.769 | S. cerevisiae deletion strains, locus YOL147C, strain pex11, hits give low values 1.01 | S. cerevisiae deletion strains, locus YOR001W, strain rrp6, hits give low values 1 | S. cerevisiae deletion strains, locus YOR061W, strain CKA2, hits give low values 0.993 | S. cerevisiae deletion strains, locus YOR069W, strain VPS5, hits give low values 0.996 | S. cerevisiae deletion strains, locus YOR070C, strain gyp1, hits give low values 0.994 | S. cerevisiae deletion strains, locus YOR080W, strain dia2, hits give low values 0.991 | S. cerevisiae deletion strains, locus YOR083W, strain WHI5, hits give low values 1 | S. cerevisiae deletion strains, locus YOR106W, strain vam3, hits give low values 1.02 | S. cerevisiae deletion strains, locus YOR136W, strain idh2, hits give low values 1.01 | S. cerevisiae deletion strains, locus YOR144C, strain elg1, hits give low values 1 | S. cerevisiae deletion strains, locus YOR184W, strain ser1, hits give low values 0.943 | S. cerevisiae deletion strains, locus YOR231W, strain MKK1, hits give low values 0.965 | S. cerevisiae deletion strains, locus YOR265W, strain rbl2, hits give low values 1 | S. cerevisiae deletion strains, locus YOR270C, strain vph1, hits give low values 0.974 | S. cerevisiae deletion strains, locus YOR290C, strain snf2, hits give low values 0.953 | S. cerevisiae deletion strains, locus YOR316C, strain cot1, hits give low values 1 | S. cerevisiae deletion strains, locus YPL051W, strain arl3, hits give low values 0.995 | S. cerevisiae deletion strains, locus YPL055C, strain LGE1, hits give low values 1.02 | S. cerevisiae deletion strains, locus YPL078C, strain atp4, hits give low values 0.997 | S. cerevisiae deletion strains, locus YPL106C, strain sse1, hits give low values 1.02 | S. cerevisiae deletion strains, locus YPL240C, strain hsp82, hits give low values 0.987 | S. cerevisiae deletion strains, locus YPL241C, strain CIN2, hits give low values 0.995 | S. cerevisiae deletion strains, locus YPL256C, strain CLN2, hits give low values 0.96 | S. cerevisiae deletion strains, locus YPR119W, strain clb2, hits give low values 1 | S. cerevisiae deletion strains, locus YPR141C, strain kar3, hits give low values 0.992 | S. cerevisiae deletion strains, locus YPR163C, strain tif3, hits give low values 0.998 | S. cerevisiae deletion strains, locus YPR167C, strain met16, hits give low values 1 | S. cerevisiae deletion strains, strain wtn01, hits give low values 1.05 | S. cerevisiae strains, strain wild type, hits give low values 0.991
